# Measurements: PubChem BioAssay (EPA / NIEHS)
# Active and inactive are the calls of the source. The calls were made as follows: active = hit-call score of the fitted dose curve at least 0.9, where 1 is the maximum; inactive = score below 0.9.
# Read-out: Protein phosphatase 2A (PPP2R4), PTPA (gene 5524)
# Assay: LTEA_HepaRG_PPP2R4: Life Technologies and Expression Analysis (LTEA) Assay for Protein phosphatase 2A (PPP2R4) using HepaRG (AID 2283522)
# Settings: mRNA level, 48 h; actives raise or lower the signal
# Summary of the method: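 Differentiated human HepaRG cells in serum-free induction medium were exposed 48 h to 8 concentrations (top 100 µM, half-log steps, duplicate) in 0.5% DMSO. PPP2R4 mRNA was measured by TaqMan qRT-PCR, normalised to ACTB, GAPDH and POLR2A, and fitted bidirectionally versus DMSO.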
SMILES,outcome,AC50
C=C(C)CN(CC)c1c([N+](=O)[O-])cc(C(F)(F)F)cc1[N+](=O)[O-],inactive,
N#Cc1c[nH]cc1-c1cccc2c1OC(F)(F)O2,inactive,
CCOc1nc(C(Cl)(Cl)Cl)ns1,,0.801 µM (active)
CCN(CC)c1nc(C)cc(OP(=S)(OC)OC)n1,inactive,
O=C(Nc1ccccc1-c1ccc(Cl)cc1)c1cccnc1Cl,inactive,
COC(=O)NS(=O)(=O)c1ccc(N)cc1,inactive,
CC(C)NC(=O)N1CC(=O)N(c2cc(Cl)cc(Cl)c2)C1=O,inactive,
CC(C)Oc1cccc(NC(=O)c2ccccc2C(F)(F)F)c1,inactive,
O=C1C2CC=CCC2C(=O)N1SC(Cl)(Cl)Cl (stereo unspecified),inactive,
OC(c1ccc(Cl)cc1)(c1ccc(Cl)cc1)C(Cl)(Cl)Cl,inactive,
COc1ccc(-c2ccccc2)cc1NNC(=O)OC(C)C,inactive,
CCCC(=NOCC)C1=C(O)CC(CC(C)SCC)CC1=O (stereo unspecified),inactive,
CC(C)=CC1C(C(=O)OCc2coc(Cc3ccccc3)c2)C1(C)C (stereo unspecified),inactive,
CC1(C)C(C=C(Cl)Cl)C1C(=O)OC(C#N)c1cccc(Oc2ccccc2)c1 (stereo unspecified),inactive,
CO/N=C(/C1=NOCCO1)c1ccccc1Oc1ncnc(Oc2ccccc2Cl)c1F,inactive,
CNC(=O)N(C)c1nnc(C(C)(C)C)s1,inactive,
N#CN=C1SCCN1Cc1ccc(Cl)nc1,inactive,
CCCCOCN(C(=O)CCl)c1c(CC)cccc1CC,inactive,

SMILES,outcome,AC50
Nc1cnn(-c2ccccc2)c(=O)c1Cl,inactive,
O=c1n(Cl)c(=O)n(Cl)c(=O)n1Cl,inactive,
CNC(=O)Oc1cccc2ccccc12,inactive,
CC(C)N1C(=O)N(c2ccccc2)CSC1=NC(C)(C)C,,77.4 µM (active)
CCSC(=O)N1CCCCCC1,inactive,
COP(=O)(OC)O/C(C)=C/C(=O)N(C)C,inactive,
Nc1c(Cl)c(F)nc(OCC(=O)O)c1Cl,inactive,
Cc1cc(C)nc(Nc2ccccc2)n1,inactive,
O=C(O)c1c(Cl)ccc2cc(Cl)cnc12,inactive,
N#Cc1c(Cl)cccc1Cl,inactive,
CC1(C)C(C(=O)OC(C#N)c2cccc(Oc3ccccc3)c2)C1(C)C (stereo unspecified),inactive,
COCC(C)N(C(=O)CCl)c1c(C)csc1C (stereo unspecified),inactive,
Cc1c(COC(=O)[C@@H]2[C@H](/C=C(\Cl)C(F)(F)F)C2(C)C)cccc1-c1ccccc1,inactive,
CCCN(CC)CC1COC2(CCC(C(C)(C)C)CC2)O1 (stereo unspecified),inactive,
COC(=O)c1c(C(F)F)nc(C(F)(F)F)c(C2=NCCS2)c1CC(C)C,inactive,
CCCCC(O)(Cn1cncn1)c1ccc(Cl)cc1Cl (stereo unspecified),inactive,
CC(C)N1C(=O)c2ccccc2NS1(=O)=O,inactive,
CCOP(=S)(OCC)Oc1nc(Cl)n(C(C)C)n1,inactive,
